We go through 107 compounds from PubChem BioAssay AID1259312 (Keith Lab, Institute of Cancer Science, University of …, 2017).

Molecules are shown by their SMILES. The campaign covered roughly 4,500 compounds. About 200 (4.4%) were called active. The entries come from a sample that favours actives as a whole. A number with no mark means an inactive call.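 The calls were made as follows: active = cell survival measured by absorbance rises more than 2.5-fold over infected cells without compound; inactive = the rest.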

The nature of this test: survival after telomere uncapping, modulators, primary screen, cell-based (AID 1259312).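 Also: virus expresses mutant telomerase RNA that uncaps telomeres and kills cells; compound added 2 days after infection so exposure lasts 3 days.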 Conditions: HCT116 + Ad-hTR-mut, MTT, 5 d; at 10 µM, hits give high values.
For `N#Cc1c(C(F)(F)F)cc(-c2cccs2)[nH]c1=S`, the fold change was 4.58 (active).

With `O=c1n(Cc2ccon2)c2ccccc2n1Cc1ccon1`, the fold change was -2.68.

Regarding `Oc1ccc(Br)cc1C=Nc1cc(Cl)cc(Cl)c1`, the fold change result was “inactive”.

Take `CC(=NCCCN1CCOCC1)c1c(C(F)(F)F)[nH]n(-c2nc3ccccc3s2)c1=O`: the fold change entry is “inactive”.

`O=c1[nH]c(/C=C/c2ccc(Br)cc2)nc(O)c1[N+](=O)[O-]`: the fold change is 2.47.

For the compound `Nc1nonc1C(=O)O`, the fold change is -1.12.

For `N#CC1=C(N)n2c(s/c(=C\c3ccc(Cl)cc3)c2=O)=C(C#N)C1c1ccc(Cl)cc1` (configuration not stated), the fold change was -1.6.

Take `Nc1ccc(Cn2ccnc2)cc1`: the fold change was -1.06.

Turning to `c1ccc(-c2nc(-c3cccnc3)[nH]c2-c2ccccc2)cc1`, the fold change was 1.14.

Turning to `CC(=O)NS(=O)(=O)c1ccc(N)cc1`, the fold change is -1.73.

On to `O=C(COc1ccccc1)N=Nc1c(O)[nH]c2ccccc12`, for which the fold change result is “inactive”.

For `NCCCN1CCc2ccccc21`, the fold change is -1.28.

For `CN1C(=O)C2(C(C#N)=C(N)Oc3c2c(=O)n(C)c(=O)n3C)c2ccccc21` (configuration not stated), the fold change is -1.14.

Turning to `N#CCC(c1ccccc1)C(C#N)c1ccc(Br)cc1` (configuration not stated), the fold change is -1.3.

Regarding `O=C1C=CC(=O)N1c1cc(Cl)cc(Cl)c1`, the fold change is -1.38.

As for `NCCNc1ccc([N+](=O)[O-])cc1[N+](=O)[O-]`, the fold change is 1.82.

Consider `O=C(O)/C=C/C(=O)NC1CCCCNC1=O` (configuration not stated), for which the fold change is -1.55.

In the case of `CN(Cc1cc(Br)cc(Br)c1N)C1CCCCC1`, the fold change was -1.39.

On to `O=C1C=CC(=C(c2ccc(O)c(O)c2)c2ccccc2S(=O)(=O)O)C=C1O`, for which the fold change was 1.05.

Take `C(=N\c1nccs1)/c1ccco1`: the fold change is -1.62.

For the compound `CSCCC(C(=O)O)N1C(=O)/C(=C2/C(=O)N(C)c3ccccc32)SC1=S` (configuration not stated), the fold change is -1.54.

As for `Cn1c(=O)oc2ccc(S(=O)(=O)Nc3ccc4c(c3)n(C)c(=O)n4C)cc21`, the fold change is -1.89.

Consider `COCCNS(=O)(=O)c1cc(Cl)ccc1Cl`, for which the fold change was 2.95 (active).

For the compound `Cc1sc(NC(=O)Cn2cnc([N+](=O)[O-])n2)c(C(N)=O)c1C`, the fold change is 1.35.

Consider `Cc1ccc(-c2noc(COc3ccc4c(c3)OCO4)n2)cc1`, for which the fold change was 1.5.

For the compound `Cc1cccc(NS(=O)(=O)c2cc(Cl)ccc2Cl)n1`, the fold change was 1.41.

With `COc1ccc(NC(=O)Nc2cccc(Cl)c2)cc1`, the fold change was 1.1.

On to `OC[C@H]1O[C@@H](O[C@@H]2[C@@H](CO)O[C@](O)(CO)[C@H]2O)[C@H](O)[C@@H](O)[C@H]1O`, for which the fold change is 1.55.

With `S=c1[nH]nc(Cn2cnc3ccccc32)n1-c1ccccc1`, the fold change is 1.13.

Consider `O=[N+]([O-])c1ccc(S(=O)(=O)N2CCOCC2)cc1`, for which the fold change was 2.47.

In the case of `Cc1ccc(-c2nnc(CSc3nnc(-c4ccccc4)o3)o2)n1C`, the fold change is -1.36.

Regarding `CN(C)CCNc1ccc(Cl)cc1[N+](=O)[O-]`, the fold change is 1.53.

With `O=C1NC(=S)S/C1=C/c1ccc(-c2cccc(C(F)(F)F)c2)o1`, the fold change was 1.1.

With `COc1ccc(Br)cc1C1C(C#N)=C(N)SC(N)=C1C#N`, the fold change was -1.84.

`CC1NC(=O)N(C(C)(C)C)C(=O)C1Cl` (configuration not stated): the fold change was 3.94 (active).

With `Cc1cc(=O)[nH]c(SCc2ccon2)n1`, the fold change result is “inactive”.

Turning to `CCOC(=O)C1=C(C(=O)OCC)SC(=C2C(=S)C(C)(C)N(C)c3ccc(C)cc32)S1`, the fold change is -1.

`O=c1[nH]cnc2sc3c(c12)CCCC3`: the fold change was 1.23.

Consider `Cc1[nH][nH]c(=O)c1C(c1ccncc1)C(C#N)C#N` (configuration not stated), for which the fold change was 3.56 (active).

On to `CCCCc1ccc(-c2c(C#N)c(N)nc3c2CCCCCC3)s1`, for which the fold change was -4.8.

Take `Cn1c(=O)n(C)c2cc(CN3C(=O)c4ccccc4C3=O)ccc21`: the fold change is 1.01.

On to `Brc1ccccc1-c1nnc(C(c2ccccc2)c2ccccc2)o1`, for which the fold change was -1.33.

Regarding `FC(c1nc2ccccc2[nH]1)C(F)(F)F` (configuration not stated), the fold change was 2.19.

On to `O=C(O)CCC(=O)Nc1nccs1`, for which the fold change is -1.01.

Take `c1ccc2cc3[nH]c(CN4CCOCC4)nc3cc2c1`: the fold change is 1.25.

In the case of `O=[N+]([O-])c1ccc(Cl)cc1NCc1ccco1`, the fold change was -1.31.

`Oc1ccc2ccccc2c1/C=N/c1ccccn1`: the fold change result was “active”.

Take `O=C1NC(=O)/C(=C/c2ccc(-c3ccc(Br)c(Cl)c3)o2)N1`: the fold change is -1.16.

Turning to `CC(=O)C(C(C)=O)C(C(C)=O)C(C)=O`, the fold change was 3.14 (active).

For `CN(C)c1ccc(/C=C2/SC(=S)NC2=O)cc1`, the fold change was 2.2.

`Oc1ccc2ccccc2c1C=NCCCCCCN=Cc1c(O)ccc2ccccc12`: the fold change result was “inactive”.

On to `CC(C)NC(=O)CC(=O)NN=C1CCCC1`, for which the fold change was 1.85.

In the case of `NS(=O)(=O)c1cc(C(=O)O)c(Cl)cc1Cl`, the fold change is -1.78.

Regarding `O=S(=O)(c1ccccc1)N1CCc2ccccc21`, the fold change is -1.19.

Turning to `O=[N+]([O-])c1ccc(N2CCN(S(=O)(=O)c3ccc4ccccc4c3)CC2)c2ncccc12`, the fold change was -1.06.

Turning to `CC12CC3CC(C)(C1)CC(CC(=O)NCC14CC5CC(CC(C5)C1)C4)(C3)C2`, the fold change is 3.05 (active).

In the case of `O=C1C2C3c4ccccc4C(c4ccccc43)C2C(=O)N1c1ccc2ccccc2c1` (configuration not stated), the fold change is 3.16 (active).

On to `CCOC(=O)c1nonc1N`, for which the fold change was 3.82 (active).

Turning to `CC(=O)Nc1ccc(S(=O)(=O)N2CCCC2C(=O)NC2CC2)cc1` (configuration not stated), the fold change was -1.03.

As for `C(=C/c1ccccc1)/CN1CCN(Cn2nnc3ccccc32)CC1`, the fold change is -1.33.

For `CCn1c(=O)n(CC)c2cc(S(=O)(=O)NC3CCCCC3)ccc21`, the fold change is 1.22.

For `CCNCCNc1ccc([N+](=O)[O-])cc1Cl`, the fold change is 1.86.

In the case of `CC(Sc1ccccn1)c1nc(N)nc(N2CCCc3ccccc32)n1` (configuration not stated), the fold change was -4.94.

Consider `O=C1c2ccc(Br)cc2C(=O)N1CNc1ccc(Br)cc1`, for which the fold change is 2.94 (active).

Turning to `CC(C)(C)c1cc(Cl)cc(Cc2cc(C(C)(C)C)c(O)c(C(C)(C)C)c2)c1O`, the fold change was -1.42.

`CC(=O)/C(=C1/OC(=O)c2ccccc21)c1ccc(C(C)=O)cc1`: the fold change was 5.97 (active).

As for `Nn1c(-c2cccs2)nc2ccccc2c1=O`, the fold change is -1.03.

`O=c1[nH]c(=O)n([C@@H]2O[C@H](CO)[C@@H](O)[C@H]2O)cc1Br`: the fold change is -3.23.

On to `O=C1Nc2ccccc2C1=Nc1ccc(SC(F)F)cc1`, for which the fold change result is “active”.

Consider `O=C1OC(C2OC(=O)c3ccccc32)c2ccccc21` (configuration not stated), for which the fold change was -2.64.

For the compound `O=[N+]([O-])c1cccc(S(=O)(=O)Nc2ccc(I)cc2)c1`, the fold change is 1.39.

For the compound `Oc1ccc(Br)cc1C=Nc1cc(Cl)ccc1Cl`, the fold change result was “inactive”.

Consider `O=[N+]([O-])c1ccc(Cl)cc1N1CCN(CCO)CC1`, for which the fold change is 2.17.

Regarding `COc1cc(N=Cc2cc3ccccc3nc2Cl)c(OC)cc1Cl`, the fold change was 3.58 (active).

`S=c1[nH]ccn1-c1ccccc1`: the fold change was 1.02.

`O=C1Nc2ccccc2/C1=N\N1C(=O)C2C=CC=CC2C1=O` (configuration not stated): the fold change entry was “inactive”.

For `Clc1cccc(N2CCN(Cn3nnc4ccccc43)CC2)c1`, the fold change was 3.04 (active).

Take `Cc1sc2ccccc2[n+]1CCCS(=O)(=O)[O-]`: the fold change was 2.97 (active).

In the case of `c1csc(-c2nc3sc(-c4cccs4)nc3s2)c1`, the fold change was -2.65.

Take `CSc1nc(-c2ccc([N+](=O)[O-])cc2)nn1C`: the fold change is -3.83.

Turning to `N#CC1=C(N)C(C#N)(C#N)C2=CCCC2C12CCCCC2` (configuration not stated), the fold change is 2.06.

Turning to `CCOC(=O)/C(C#N)=C/Nc1ccsn1`, the fold change is 2.1.

Turning to `CC(C)CCCC(C)C1CCC2C3CC=C4CC(O)CCC4(C)C3CCC12C` (configuration not stated), the fold change is 1.54.

With `Cc1cc(/C=c2\sc3nc4ccccc4n3c2=O)c(C)n1C1CCCC1`, the fold change was -1.02.

Consider `N#Cc1c(N)nc2c(c1-c1cccnc1)CCCCC2`, for which the fold change was -6.99.

Consider `O=c1[nH]nc(CSCc2ccc(Cl)cc2)[nH]1`, for which the fold change entry was “inactive”.

As for `O=C1Oc2ccccc2C2Oc3c(c(=O)oc4ccccc34)C3(C(=O)Nc4ccccc43)C12` (configuration not stated), the fold change was -1.57.

Consider `CCOc1ccc(-n2c(C)cc(C(=S)N3CCOCC3)c2C)cc1`, for which the fold change is -3.28.

Turning to `O=[N+]([O-])c1ccc(Cl)cc1N1CCOCC1`, the fold change was 1.51.

As for `O=C(c1ccc(COc2ccc(Cl)cc2Cl)o1)n1cc(Br)cn1`, the fold change was -1.16.

For the compound `N#CC(C#N)=Cc1ccc(-c2cccc(C(F)(F)F)c2)o1`, the fold change was 2.62 (active).

For `CC1(C)CC(NC(=O)C(=O)NC2CC(C)(C)NC(C)(C)C2)CC(C)(C)N1`, the fold change was 4.26 (active).

Turning to `O/N=C(\c1ccccc1)C(O)c1ccccc1` (configuration not stated), the fold change was -1.85.

For `COC(=O)Nc1ncc(CN2CCOCC2)s1`, the fold change is -2.39.

As for `Oc1[nH]c(=S)sc1/C=C/C=C/C=Nc1ccccc1`, the fold change result was “inactive”.

For `CCc1sc(C(C2C(=O)CC(C)(C)CC2=O)C2C(=O)CC(C)(C)CC2=O)cc1[N+](=O)[O-]`, the fold change is 3.11 (active).

Consider `CCc1sc(/C=C(/C#N)C(=O)OC(C)C)cc1Br`, for which the fold change is -3.71.

For the compound `CCN(CC)CCNc1ccc([N+](=O)[O-])cc1[N+](=O)[O-]`, the fold change was 3.5 (active).

As to `CCCCNC(=O)Cn1cc([N+](=O)[O-])cn1`, the fold change was -2.9.

For `Oc1ccc(Br)cc1C=Nc1ccc(I)cc1`, the fold change result was “active”.

`Nc1nc(SCC(=O)Nc2ccc(Br)cc2)sc1C(=O)Nc1nccs1`: the fold change was -1.48.

For `OCc1ccccc1O[C@@H]1O[C@H](CO)[C@@H](O)[C@H](O)[C@H]1O`, the fold change is 1.37.

Consider `CC1(C)CC(=O)C2=C(C1)OC(N)=C(C#N)C2c1cccs1` (configuration not stated), for which the fold change was 4.33 (active).

Regarding `N#Cc1c(N)nc2c(c1-c1ccc(Cl)cc1Cl)CCCCC2`, the fold change is 4.06 (active).

`CN1CC(C(=O)Nc2ccc3c4c(cccc24)CC3)CC1=O` (configuration not stated): the fold change was 1.08.

For `Cn1nc(C(F)(F)F)cc1C(=O)O`, the fold change was -1.06.

Consider `CCOC(=O)C1CCN(C(=O)N2CCOCC2)CC1`, for which the fold change is -1.12.
